Measured values as given in the supplement of paper PMC12350171.
Structures can show the parent of a compound that is named as a salt.

Experiments:
Experiment in all cases: growth AUC normalised to DMSO control (median) (fraction of control); higher = less growth inhibition, active = hit call of the paper
Conditions in all cases: 20 µM;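 active = normalised median growth AUC below 0.1 of DMSO control; inactive = AUC 0.1 or higher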
P. vulgatus RND KO = tested on: P. vulgatus RND KO
Procedure, shortened: (§1)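 Each strain went through two overnight passages under anaerobic conditions before growth in mGAM in 96-well plates, starting at OD578 0.01, with each compound from the approved-drug library at 20 μM and 1% DMSO. Inside an anaerobic incubator, OD578 was recorded every hour for 24 h. Growth curves were cut off at entry into stationary phase, and the area under the curve was calculated by the trapezoidal rule and normalised to vehicle wells on the same plate. Reported values are medians of three biological replicates.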

P. vulgatus WT = tested on: P. vulgatus WT
Procedure, shortened: as §1

[1] = tested on: S. enterica typhimurium WT
Procedure, shortened: as §1

[2] = tested on: S. enterica typhimurium tolC KO
Procedure, shortened: as §1

Measured: growth AUC normalised to DMSO control
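Also: active when median AUC fell below 0.1.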

NC(=O)OCC(COC(N)=O)c1ccccc1 [Felbamate]
inactive: P. vulgatus RND KO 1 | P. vulgatus WT 1.04 | [1] 0.999 | [2] 1

CC(=O)Nc1ccc(OC(=O)c2ccccc2O)cc1 [Acetaminosalol]
inactive: P. vulgatus RND KO 0.959 | P. vulgatus WT 0.964 | [1] 1 | [2] 0.937

CC#CCn1c(N2CCC[C@@H](N)C2)nc2c1c(=O)n(Cc1nc(C)c3ccccc3n1)c(=O)n2C [Linagliptin]
inactive: P. vulgatus RND KO 0.987 | P. vulgatus WT 1.02 | [1] 1 | [2] 0.98

Cc1cc(NS(=O)(=O)c2ccc(N)cc2)nc(C)n1 [Sulfisomidine]
inactive: P. vulgatus RND KO 1.03 | P. vulgatus WT 1.03 | [1] 1 | [2] 0.995

C=CC[C@@H]1/C=C(\C)C[C@H](C)C[C@H](OC)[C@H]2O[C@@](O)(C(=O)C(=O)N3CCCC[C@H]3C(=O)O[C@H](/C(C)=C/[C@@H]3CC[C@@H](O)[C@H](OC)C3)[C@H](C)[C@@H](O)CC1=O)[C@H](C)C[C@@H]2OC [Tacrolimus Monohydrate]
inactive: P. vulgatus RND KO 1 | P. vulgatus WT 1.03 | [1] 0.998 | [2] 1.04

CC(C)[C@H](N)C(=O)OCC(CO)OCn1cnc2c(=O)nc(N)[nH]c21 (some centres undefined) [Valganciclovir hydrochloride]
inactive: P. vulgatus RND KO 1.04 | P. vulgatus WT 1.08 | [1] 1 | [2] 1

C/C(=C(\CCOC(=O)c1ccccc1)SS/C(CCOC(=O)c1ccccc1)=C(/C)N(C=O)Cc1cnc(C)nc1N)N(C=O)Cc1cnc(C)nc1N [Bisbentiamine]
inactive: P. vulgatus RND KO 1.02 | P. vulgatus WT 1.07 | [1] 1.01 | [2] 0.999

OC[C@H]1O[C@H](O[C@H]2O[C@H](CO)[C@@H](O)[C@H](O)[C@H]2O)[C@H](O)[C@@H](O)[C@@H]1O [Trehalose dihydrate]
inactive: P. vulgatus RND KO 1 | P. vulgatus WT 1 | [1] 1.01 | [2] 1.01

CCOc1cc(N)c(Cl)cc1C(=O)NCC1CN(Cc2ccc(F)cc2)CCO1 (centres undefined) [Mosapride]
inactive: P. vulgatus RND KO 0.938 | P. vulgatus WT 0.981 | [1] 0.988 | [2] 0.722

COC(=O)[C@H](c1ccccc1Cl)N1CCc2sccc2C1 [Clopidogrel]
inactive: P. vulgatus RND KO 0.999 | P. vulgatus WT 0.996 | [1] 1 | [2] 0.914

Cc1c(O)cccc1C(=O)N[C@@H](CSc1ccccc1)[C@H](O)CN1C[C@H]2CCCC[C@H]2C[C@H]1C(=O)NC(C)(C)C [Nelfinavir mesylate]
inactive: P. vulgatus RND KO 0.912 | P. vulgatus WT 0.954 | [1] 1 | [2] 0.962

CCC(C)(C)c1ccc(CC(C)CN2C[C@@H](C)O[C@@H](C)C2)cc1 (some centres undefined) [Amorolfine hydrochloride]
inactive: P. vulgatus RND KO 1.01 | P. vulgatus WT 1.03 | [1] 1.01 | [2] 0.963

CC(=O)[C@@]12O[C@](C)(c3ccccc3)O[C@@H]1C[C@H]1[C@@H]3CCC4=CC(=O)CC[C@]4(C)[C@H]3CC[C@@]12C [Algestone acetophenide]
inactive: P. vulgatus RND KO 0.955 | P. vulgatus WT 0.983 | [1] 1 | [2] 0.993

CCC(=O)O[C@@H]1CC(=O)O[C@H](C)C/C=C/C=C/[C@H](O)[C@H](C)C[C@H](CC=O)[C@H](O[C@@H]2O[C@H](C)[C@@H](O[C@H]3C[C@@](C)(O)[C@@H](OC(=O)CC)[C@H](C)O3)[C@H](N(C)C)[C@H]2O)[C@H]1OC [Midecamycin]
active: P. vulgatus RND KO 0.00894 | P. vulgatus WT 0.0119 | [2] 0.0799
inactive: [1] 0.998

CC(C)=CCC1C(=O)N(c2ccccc2)N(c2ccccc2)C1=O [Feprazone]
inactive: P. vulgatus RND KO 1.04 | P. vulgatus WT 1.09 | [1] 1 | [2] 0.983

Cc1ccc2c(Cl)cc(Cl)c(O)c2n1 [Chlorquinaldol]
inactive: [1] 0.982 | [2] 0.371
active: P. vulgatus RND KO 0.0174 | P. vulgatus WT 0.014

O=C(O)CSCC(=O)NC1CCSC1=O (centres undefined) [Erdosteine]
inactive: P. vulgatus RND KO 1.02 | P. vulgatus WT 1.04 | [1] 1 | [2] 0.999

CC(C)OC(=O)C(C(=O)OC(C)C)=C1SC=CS1 [Malotilate]
inactive: P. vulgatus RND KO 0.988 | P. vulgatus WT 0.977 | [1] 1 | [2] 0.899

CCCN1CCCC[C@H]1C(=O)Nc1c(C)cccc1C [Ropivacaine hydrochloride]
inactive: P. vulgatus RND KO 1.02 | P. vulgatus WT 1.03 | [1] 0.997 | [2] 1

CCCCCCNC(=O)n1cc(F)c(=O)[nH]c1=O [Carmofur]
inactive: [1] 0.806 | [2] 0.717
active: P. vulgatus RND KO 0.0803 | P. vulgatus WT 0.0792

N[C@@H]1CCCCN(c2c(F)cc3c(=O)c(C(=O)O)cn(C4CC4)c3c2Cl)C1 [Besifloxacin hydrochloride]
active: P. vulgatus RND KO 0.0164 | P. vulgatus WT 0.0175 | [1] 0.00618 | [2] 0.00833
